Activity calls are given as the source filed them. The calls were made as follows: active = hit-call score of the fitted dose curve at least 0.9, where 1 is the maximum; inactive = score below 0.9.
Tests used:
[1] = APR_HepG2_NuclearSize_72hr: Apredica 72-hour HepG2 Assay for Nuclear Size (AID 2282925); details: high-content imaging, actives raise or lower the signal
Method in brief: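 Compounds (0.39–200 uM, final DMSO 0.5%) were applied to HepG2 for 72 hr. Cells were then formaldehyde-fixed, permeabilized and labelled with Hoechst 33342. Nuclear diameter was quantified from six images per well.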

[2] = ATG_CRE_CIS: Attagene CIS-FACTORIAL HepG2 Assay for human cAMP Responsive Element (CRE) binding protein 3 (AID 2282926); details: HepG2 CRE cis-reporter, Attagene multiplexed mRNA; actives raise or lower the signal
Method in brief: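 Cells carrying cis-regulated reporter constructs respond through their own endogenous factors. After 24 h treatment, RNA is reverse-transcribed, amplified, labelled and sized by capillary electrophoresis; up- and down-regulation are both scored against vehicle.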

[3] = target: CCAAT/enhancer-binding protein beta (Homo sapiens) (UniProt P17676); test: ATG_C_EBP_CIS: Attagene CIS-FACTORIAL HepG2 Assay for human CCAAT/Enhancer Binding Protein (C/EBP) beta (AID 2282927); details: HepG2 Attagene cis-factorial transcription factor reporter; actives raise or lower the signal
Method in brief: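 RT-PCR/capillary electrophoresis fluorescence of reporter mRNA, 24 h post-dose, in HepG2 cells carrying transfected cis-promoter reporter units. Bidirectional curve fitting against DMSO baseline captures gain or loss of signal.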

[4] = ATG_CMV_CIS: Attagene CIS-FACTORIAL HepG2 Assay for human CMV (Internal Marker) (AID 2282928); details: HepG2 CMV promoter reporter, transcription factor profiling; actives raise or lower the signal;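 also: endpoint acts as a background internal control marker rather than a target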
Method in brief: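 Reporter transcripts from transfected HepG2 cells are isolated after 24 h of chemical dosing, reverse-transcribed and amplified. Fragments labeled with 6-FAM are cut with HpaI and quantified by capillary electrophoresis; DMSO defines baseline.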

[5] = ATG_DR4_LXR_CIS: Attagene CIS-FACTORIAL HepG2 Assay for human Liver X Receptor (LXR), DR4 submotif (AID 2282929); details: HepG2 Attagene DR4 cis-reporter, mRNA transcription; actives raise or lower the signal
Method in brief: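 After transient transfection with multiplexed cis-promoter reporter units, HepG2 cells received test chemicals for 24 h. Reporter mRNA induction, detected by fluorescence after RT-PCR and capillary electrophoresis, was scored relative to DMSO.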

[6] = target: Aryl hydrocarbon receptor (Homo sapiens) (UniProt P35869); test: ATG_Ahr_CIS: Attagene CIS-FACTORIAL HepG2 Assay for human Aryl Hydrocarbon Receptor (Ahr) (AID 2282930); details: HepG2 AhR cis-factorial reporter transcription; actives raise or lower the signal
Method in brief: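 HepG2 cells transiently transfected with cis-element-driven multiplexed reporter transcription units; endogenous transcription factor activity measured as reporter mRNA 24 h after dosing. RT-PCR, 6-FAM labelling, HpaI digestion, capillary electrophoresis; bidirectional fitting versus DMSO baseline.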

[7] = ATG_AP_1_CIS: Attagene CIS-FACTORIAL HepG2 Assay for human Activator Protein 1 (AP-1) (AID 2282931); details: HepG2 Attagene cis-factorial AP-1 reporter mRNA; actives raise or lower the signal
Method in brief: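 After 24 h incubation with test chemical, RNA from transfected HepG2 cells was reverse-transcribed, amplified, fluorescently labelled and digested before capillary electrophoresis. Reporters were driven by cis-regulatory promoters; activity fitted bidirectionally versus DMSO.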

[8] = ATG_AP_2_CIS: Attagene CIS-FACTORIAL HepG2 Assay for human Activator Protein 2 (AP-2) (AID 2282932); details: HepG2 AP-2 cis-reporter, Attagene transcription factor profiling; actives raise or lower the signal
Method in brief: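 Assay in transfected HepG2 with promoter-regulated reporters, 24 h incubation after dosing. Signal is reporter mRNA fluorescence (RT-PCR, capillary electrophoresis), analysed for both increases and decreases relative to DMSO controls.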

[9] = ATG_BRE_CIS: Attagene CIS-FACTORIAL HepG2 Assay for human Bone Morphogenetic Protein (BMP) Response Element (BRE) (AID 2282933); details: HepG2 BMP response element reporter, Attagene transcription factor profiling; actives raise or lower the signal
Method in brief: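 Endogenous transcription factor activity at a BMP response element was monitored in transfected HepG2 cells 24 h after dosing. Fluorescent RT-PCR products were resolved by capillary electrophoresis, and activity was fitted in both directions versus DMSO.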

[10] = target: Transcription factor E2F1 (Homo sapiens) (UniProt Q01094); test: ATG_E2F_CIS: Attagene CIS-FACTORIAL HepG2 Assay for human E2F Transcription Factor 1 (AID 2282935); details: HepG2 Attagene cis-reporter, E2F reporter RNA transcripts; actives raise or lower the signal
Method in brief: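 In this cis-factorial format, endogenous factor activity drives transfected reporters in HepG2; transcripts collected at 24 h are quantified by fluorescence after RT-PCR and capillary separation.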

[11] = ATG_E_Box_CIS: Attagene CIS-FACTORIAL HepG2 Assay for human Enhancer Box (E-box) (AID 2282936); details: HepG2 E-box cis-reporter transcription, actives raise or lower the signal
Method in brief: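 Measured 24 h post-dosing in HepG2 cells transfected with multiple cis-regulated reporter units, signal being reporter mRNA induction detected by fluorescent RT-PCR with capillary electrophoresis; gain or loss fitted against DMSO.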

[12] = ATG_M_61_CIS: Attagene CIS-FACTORIAL HepG2 Assay for M61 Transcription Factor (Internal Marker) (AID 2282937); details: HepG2 Attagene CIS-FACTORIAL M61 internal marker reporter; actives raise or lower the signal
Method in brief: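 Using transiently transfected HepG2 liver cells, reporter transcript levels were assessed 24 h post-dosing by RT-PCR and capillary electrophoresis. Changes in either direction were fitted relative to DMSO controls.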

[13] = ATG_EGR_CIS: Attagene CIS-FACTORIAL HepG2 Assay for human Early Growth Response 1 (EGR1) (AID 2282938); details: HepG2 Attagene CIS-FACTORIAL EGR reporter mRNA; actives raise or lower the signal
Method in brief: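 Fluorescent capillary-electrophoresis signal of reporter cDNA fragments serves as read-out. HepG2 cells bear transiently transfected cis-promoter reporter units and are exposed 24 h; gain- or loss-of-signal is fitted against DMSO.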

[14] = ATG_M_19_CIS: Attagene CIS-FACTORIAL HepG2 Assay for M19 Transcription Factor (Internal Marker) (AID 2282939); details: HepG2 Attagene CIS-FACTORIAL M19 internal marker reporter; actives raise or lower the signal
Method in brief: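 Background-control endpoint from a multiplexed HepG2 reporter panel. Cells carrying cis-regulated reporter constructs are treated 24 h, then reporter transcripts are amplified, fluorescently labelled and sized by capillary electrophoresis. DMSO defines baseline.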

[15] = ATG_ERE_CIS: Attagene CIS-FACTORIAL HepG2 Assay for Estrogen Response Element (ERE) (AID 2282940); details: HepG2 ERE cis-reporter, Attagene RNA transcript; actives raise or lower the signal
Method in brief: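 Cells used were human hepatoma HepG2, transfected with multiple reporter transcription units under cis-regulatory promoters. Reporter mRNA, read 24 h post-dosing via fluorescent RT-PCR products on capillary electrophoresis, was fitted bidirectionally relative to DMSO.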

[16] = ATG_Ets_CIS: Attagene CIS-FACTORIAL HepG2 Assay for human Erythroblast Transformation Specific (ETS) (AID 2282941); details: HepG2 ETS cis-reporter transcription, actives raise or lower the signal
Method in brief: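 Bidirectional fit versus DMSO of reporter mRNA signal, detected by RT-PCR and capillary electrophoresis in HepG2 cells transiently transfected with cis-element reporters and dosed 24 h.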

[17] = target: Hepatocyte nuclear factor 3-beta (Homo sapiens) (UniProt Q9Y261); test: ATG_FoxA2_CIS: Attagene CIS-FACTORIAL HepG2 Assay for human Forkhead box A2 (FOXA2) (AID 2282942); details: HepG2 cis-reporter transcription factor activity, 24 h; actives raise or lower the signal
Method in brief: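 Fluorescence signal of reporter cDNA fragments, separated by capillary electrophoresis, reflects endogenous transcription factor activity in transfected HepG2 after 24 h. Both increases and decreases fitted against DMSO.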

[18] = ATG_FoxO_CIS: Attagene CIS-FACTORIAL HepG2 Assay for human Forkhead box O (FoxO) (AID 2282943); details: HepG2 Attagene cis-reporter, FoxO element, mRNA; actives raise or lower the signal
Method in brief: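 HepG2 cells transiently transfected with cis-promoter-driven multiple reporter transcription units; 24 h after chemical dosing, reporter mRNA quantified by RT-PCR, fluorescent primer extension, HpaI digestion and capillary electrophoresis. Bidirectional fitting versus DMSO baseline.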

[19] = ATG_GATA_CIS: Attagene CIS-FACTORIAL HepG2 Assay for human GATA Binding Protein (AID 2282944); details: HepG2 GATA cis-element reporter, Attagene multiplex mRNA; actives raise or lower the signal
Method in brief: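 Endogenous transcription factor activity was captured through cis-promoter-driven reporters in transfected HepG2 cells. After 24 h exposure, reporter transcripts were quantified by RT-PCR with fluorescent capillary electrophoresis, and responses fitted both directions against DMSO.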

[20] = target: Retinoic acid receptor alpha (Homo sapiens) (UniProt P10276); test: ATG_DR5_RAR_CIS: Attagene CIS-FACTORIAL HepG2 Assay for human Retinoic Acid Receptor Alpha (RARE), DR5 submotif (AID 2282934); details: HepG2 Attagene cis-factorial RARE DR5 reporter, mRNA; actives raise or lower the signal
Method in brief: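 HepG2 cells transiently transfected with multiplexed reporter units under cis (DR5 RARE) promoters, so endogenous transcription factor activity is measured. After 24 h compound exposure, reporter mRNA is quantified by RT-PCR with fluorescent labelling and capillary electrophoresis; bidirectional fitting versus DMSO.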

Measured: AC50

Sequence of Retinoic acid receptor alpha (Homo sapiens) (P10276 whole entry, looked up): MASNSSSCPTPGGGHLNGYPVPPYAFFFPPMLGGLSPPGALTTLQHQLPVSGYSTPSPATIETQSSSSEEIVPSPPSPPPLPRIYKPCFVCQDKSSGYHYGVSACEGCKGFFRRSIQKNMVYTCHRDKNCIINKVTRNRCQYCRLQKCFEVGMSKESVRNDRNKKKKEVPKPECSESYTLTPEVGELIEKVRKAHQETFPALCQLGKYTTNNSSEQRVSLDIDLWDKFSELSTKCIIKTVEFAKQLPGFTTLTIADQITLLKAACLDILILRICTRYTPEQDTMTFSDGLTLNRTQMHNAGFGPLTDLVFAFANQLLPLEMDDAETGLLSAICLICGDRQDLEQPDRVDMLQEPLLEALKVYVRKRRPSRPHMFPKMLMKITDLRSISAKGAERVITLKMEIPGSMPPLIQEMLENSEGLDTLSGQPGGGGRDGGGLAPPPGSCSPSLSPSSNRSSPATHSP
Sequence of Transcription factor E2F1 (Homo sapiens) (Q01094 whole entry, looked up): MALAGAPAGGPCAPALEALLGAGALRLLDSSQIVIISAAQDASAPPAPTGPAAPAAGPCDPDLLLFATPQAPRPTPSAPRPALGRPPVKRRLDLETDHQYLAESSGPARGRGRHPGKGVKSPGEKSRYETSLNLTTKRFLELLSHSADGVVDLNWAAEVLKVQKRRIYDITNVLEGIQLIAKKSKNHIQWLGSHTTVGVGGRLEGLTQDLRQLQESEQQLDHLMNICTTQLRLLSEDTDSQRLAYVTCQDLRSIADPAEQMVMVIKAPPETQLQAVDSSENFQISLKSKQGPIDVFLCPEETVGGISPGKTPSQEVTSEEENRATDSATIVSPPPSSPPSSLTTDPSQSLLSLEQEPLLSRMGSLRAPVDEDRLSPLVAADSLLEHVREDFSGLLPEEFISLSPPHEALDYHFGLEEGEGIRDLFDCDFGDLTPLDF
Sequence of Hepatocyte nuclear factor 3-beta (Homo sapiens) (Q9Y261 whole entry, looked up, the tested form may be a part): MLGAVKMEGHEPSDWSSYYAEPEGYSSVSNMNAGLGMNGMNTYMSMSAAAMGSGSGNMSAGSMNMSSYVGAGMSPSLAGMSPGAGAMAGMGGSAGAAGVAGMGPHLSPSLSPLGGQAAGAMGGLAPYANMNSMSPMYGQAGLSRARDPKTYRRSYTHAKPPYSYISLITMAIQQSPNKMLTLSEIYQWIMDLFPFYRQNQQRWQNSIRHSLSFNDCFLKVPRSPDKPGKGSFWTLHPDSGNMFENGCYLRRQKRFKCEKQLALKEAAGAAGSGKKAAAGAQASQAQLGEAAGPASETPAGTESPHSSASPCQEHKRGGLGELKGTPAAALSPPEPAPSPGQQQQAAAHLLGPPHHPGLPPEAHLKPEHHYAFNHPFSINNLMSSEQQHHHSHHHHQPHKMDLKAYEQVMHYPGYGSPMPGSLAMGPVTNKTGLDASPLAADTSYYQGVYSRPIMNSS
Sequence of CCAAT/enhancer-binding protein beta (Homo sapiens) (P17676 whole entry, looked up): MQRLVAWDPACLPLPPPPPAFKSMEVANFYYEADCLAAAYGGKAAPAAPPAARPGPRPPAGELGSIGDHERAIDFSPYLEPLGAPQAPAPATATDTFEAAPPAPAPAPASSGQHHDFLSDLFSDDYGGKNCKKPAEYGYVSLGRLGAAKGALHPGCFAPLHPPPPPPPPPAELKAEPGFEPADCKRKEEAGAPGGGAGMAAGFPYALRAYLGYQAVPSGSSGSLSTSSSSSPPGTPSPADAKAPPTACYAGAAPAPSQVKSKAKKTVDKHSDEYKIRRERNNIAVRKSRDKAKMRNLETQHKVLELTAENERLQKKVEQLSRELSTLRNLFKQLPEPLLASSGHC
Sequence of Aryl hydrocarbon receptor (Homo sapiens) (P35869 whole entry, looked up): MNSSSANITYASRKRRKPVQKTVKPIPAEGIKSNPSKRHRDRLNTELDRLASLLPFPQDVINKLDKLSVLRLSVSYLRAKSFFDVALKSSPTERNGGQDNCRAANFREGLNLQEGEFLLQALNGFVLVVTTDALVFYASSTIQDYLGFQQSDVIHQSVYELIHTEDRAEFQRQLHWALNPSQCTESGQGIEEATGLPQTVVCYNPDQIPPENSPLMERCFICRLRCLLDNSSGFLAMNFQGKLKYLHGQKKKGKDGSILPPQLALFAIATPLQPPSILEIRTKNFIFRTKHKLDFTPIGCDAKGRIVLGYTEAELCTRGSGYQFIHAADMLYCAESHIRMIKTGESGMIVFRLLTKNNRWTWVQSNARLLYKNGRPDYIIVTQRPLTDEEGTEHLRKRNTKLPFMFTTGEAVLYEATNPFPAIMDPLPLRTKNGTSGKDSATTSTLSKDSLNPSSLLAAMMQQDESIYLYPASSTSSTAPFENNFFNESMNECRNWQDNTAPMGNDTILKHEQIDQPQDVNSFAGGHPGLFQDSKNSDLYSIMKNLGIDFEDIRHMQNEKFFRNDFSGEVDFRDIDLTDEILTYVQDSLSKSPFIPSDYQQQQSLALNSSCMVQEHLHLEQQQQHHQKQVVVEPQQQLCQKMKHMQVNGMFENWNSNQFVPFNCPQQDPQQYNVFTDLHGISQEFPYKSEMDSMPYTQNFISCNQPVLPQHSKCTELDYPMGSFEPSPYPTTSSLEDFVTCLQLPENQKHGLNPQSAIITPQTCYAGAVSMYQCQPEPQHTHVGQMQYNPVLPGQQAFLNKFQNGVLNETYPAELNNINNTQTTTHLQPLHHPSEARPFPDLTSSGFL

CCOP(=O)(OCC)Oc1nc(Cl)c(Cl)cc1Cl
active: [4] 19.6 µM | [15] 39.1 µM
inactive: [1] | [2] | [3] | [5] | [6] | [7] | [8] | [9] | [10] | [11] | [12] | [13] | [14] | [16] | [17] | [18] | [19]

CCN(CC)c1nc(C)cc(OP(=S)(OC)OC)n1
active: [2] 21.9 µM | [5] 50 µM | [6] 30.7 µM | [13] 50 µM | [15] 12.7 µM
inactive: [1] | [3] | [4] | [7] | [8] | [9] | [10] | [11] | [12] | [14] | [16] | [17] | [18] | [19]

CN=C=S
inactive: [1] | [4] | [5] | [6] | [8] | [10] | [11] | [12] | [13] | [14] | [15] | [16] | [17] | [18] | [19]
active: [2] 13.7 µM | [3] 15.4 µM | [7] 13.5 µM | [9] 16.5 µM

CS(=O)(=O)c1cc(C(F)(F)F)ccc1C(=O)c1cnoc1C1CC1
active: [7] 78.7 µM
inactive: [1] | [2] | [3] | [4] | [5] | [6] | [8] | [9] | [20] | [10] | [11] | [12] | [13] | [14] | [15] | [16] | [17] | [18] | [19]

CC(C)NC(=O)N1CC(=O)N(c2cc(Cl)cc(Cl)c2)C1=O
inactive: [1] | [2] | [3] | [4] | [5] | [7] | [8] | [9] | [10] | [11] | [12] | [13] | [14] | [16] | [17] | [18] | [19]
active: [6] 4.87 µM | [15] 20.6 µM

CC1(C)CON(Cc2ccccc2Cl)C1=O
inactive: [1] | [2] | [3] | [4] | [5] | [6] | [7] | [8] | [9] | [10] | [11] | [12] | [13] | [14] | [16] | [17] | [18] | [19]
active: [15] 50 µM

CC(C)N1C(=O)c2ccccc2NS1(=O)=O
inactive: [1] | [2] | [3] | [4] | [6] | [8] | [9] | [20] | [10] | [11] | [12] | [13] | [14] | [15] | [16] | [17] | [18] | [19]
active: [5] 62 µM

N#CN=C1SCCN1Cc1ccc(Cl)nc1
inactive: [1] | [2] | [3] | [4] | [5] | [6] | [8] | [9] | [20] | [10] | [11] | [12] | [13] | [14] | [15] | [16] | [17] | [18] | [19]

COCC(=O)N(c1c(C)cccc1C)C(C)C(=O)OC (stereo unspecified)
active: [6] 81.7 µM | [9] 50 µM
inactive: [1] | [2] | [3] | [4] | [5] | [7] | [8] | [20] | [10] | [11] | [12] | [13] | [14] | [15] | [16] | [17] | [18] | [19]

COP(=S)(OC)Oc1ccc([N+](=O)[O-])c(C)c1
active: [2] 17.8 µM | [7] 68 µM | [9] 32.7 µM | [13] 28.9 µM | [15] 13.7 µM
inactive: [1] | [3] | [4] | [5] | [6] | [8] | [10] | [11] | [12] | [14] | [16] | [17] | [18] | [19]

CCNC(=O)NC(=O)C(C#N)=NOC
inactive: [1] | [2] | [3] | [4] | [5] | [6] | [7] | [8] | [9] | [20] | [10] | [11] | [12] | [13] | [14] | [16] | [17] | [18] | [19]
active: [15] 50 µM

COP(=S)(OC)SCn1nnc2ccccc2c1=O
inactive: [1] | [4] | [5] | [6] | [8] | [10] | [11] | [12] | [14] | [15] | [16] | [17] | [18] | [19]
active: [2] 18.8 µM | [3] 6.88 µM | [7] 76.6 µM | [9] 13.3 µM | [13] 23.7 µM

Source: PubChem BioAssay (EPA / NIEHS)
